Reference: article PMC7862700, “An all-to-all approach to the identification of sequence-specific readers for epigenetic DNA modifications on cytosine”

Assays:
Experiment in all cases: DAPPL (digital affinity profiling via proximity ligation, sequencing); 10 mM Tris-HCl pH 7.5, 50 mM NaCl, 1 mM DTT, 4% glycerol, room temperature, 30 min; GST-TFs on glutathione beads, 16-mer random dsDNA library, 0.1% formaldehyde crosslink after washing; high values mean tight binding
Settings in all cases: protein: recombinant; tags: N-terminal GST; dsDNA, one strand shown
ERF = target: T1, ERF (Homo sapiens, UniProt P50548 1-548)
T1 sequence: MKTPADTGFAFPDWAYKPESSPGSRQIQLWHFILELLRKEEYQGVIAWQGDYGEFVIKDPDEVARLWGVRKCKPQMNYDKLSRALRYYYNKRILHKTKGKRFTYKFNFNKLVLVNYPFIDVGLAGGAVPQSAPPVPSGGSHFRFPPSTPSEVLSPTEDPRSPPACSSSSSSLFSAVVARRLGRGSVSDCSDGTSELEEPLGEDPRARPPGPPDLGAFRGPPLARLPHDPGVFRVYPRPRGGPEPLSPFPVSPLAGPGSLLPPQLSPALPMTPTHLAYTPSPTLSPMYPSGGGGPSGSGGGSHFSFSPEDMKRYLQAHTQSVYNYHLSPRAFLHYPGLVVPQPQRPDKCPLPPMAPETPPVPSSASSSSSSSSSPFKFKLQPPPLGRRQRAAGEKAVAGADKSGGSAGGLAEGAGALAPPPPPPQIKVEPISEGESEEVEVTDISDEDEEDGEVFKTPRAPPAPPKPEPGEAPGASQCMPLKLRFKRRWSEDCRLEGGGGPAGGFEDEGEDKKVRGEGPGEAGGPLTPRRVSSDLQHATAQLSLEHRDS
Outline: (§1)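 Binding signal is each hexamer's read frequency for a factor divided by its frequency in the tag-only sample. The factors were GST-fused human transcription factors from yeast, captured on glutathione beads, DNA-barcoded and pooled with that sample. Pools were incubated with 200 nmole of a random double-stranded 16-mer DNA library in Tris/NaCl/DTT/glycerol buffer at room temperature for 30 min, then washed, crosslinked with 0.1% formaldehyde, proximity-ligated with BsaI/T4 ligase (1 h, 37 °C), PCR-amplified and sequenced on an Illumina NextSeq500.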

ETV3L = target: T2, ETV3L (Homo sapiens, UniProt Q6ZN32 1-361)
T2 sequence: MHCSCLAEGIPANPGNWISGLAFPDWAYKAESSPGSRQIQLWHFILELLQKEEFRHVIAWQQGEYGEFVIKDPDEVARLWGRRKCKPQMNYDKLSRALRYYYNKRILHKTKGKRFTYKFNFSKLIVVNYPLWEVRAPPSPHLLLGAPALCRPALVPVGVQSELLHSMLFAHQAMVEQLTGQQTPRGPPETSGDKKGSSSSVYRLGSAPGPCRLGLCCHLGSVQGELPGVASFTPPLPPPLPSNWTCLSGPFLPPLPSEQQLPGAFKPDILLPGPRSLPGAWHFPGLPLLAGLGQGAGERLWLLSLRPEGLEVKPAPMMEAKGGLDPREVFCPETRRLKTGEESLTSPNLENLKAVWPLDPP
Outline: as §1

ETS2 = target: T3, ETS2 (Homo sapiens, UniProt P15036 1-469)
T3 sequence: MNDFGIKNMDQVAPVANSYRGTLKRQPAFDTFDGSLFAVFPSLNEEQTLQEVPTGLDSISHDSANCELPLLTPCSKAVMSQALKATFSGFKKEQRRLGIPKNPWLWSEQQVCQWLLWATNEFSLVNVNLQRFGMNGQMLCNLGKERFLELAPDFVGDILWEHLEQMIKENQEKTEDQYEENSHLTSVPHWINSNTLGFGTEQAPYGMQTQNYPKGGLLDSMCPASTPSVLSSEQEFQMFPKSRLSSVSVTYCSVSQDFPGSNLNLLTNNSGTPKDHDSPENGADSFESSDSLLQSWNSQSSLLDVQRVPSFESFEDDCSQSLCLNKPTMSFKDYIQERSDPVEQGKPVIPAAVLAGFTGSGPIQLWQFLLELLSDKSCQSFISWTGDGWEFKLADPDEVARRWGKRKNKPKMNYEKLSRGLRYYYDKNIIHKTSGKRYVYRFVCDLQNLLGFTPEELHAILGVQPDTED
Outline: as §1

SPDEF = target: T4, SPDEF (Homo sapiens, UniProt O95238 1-335)
T4 sequence: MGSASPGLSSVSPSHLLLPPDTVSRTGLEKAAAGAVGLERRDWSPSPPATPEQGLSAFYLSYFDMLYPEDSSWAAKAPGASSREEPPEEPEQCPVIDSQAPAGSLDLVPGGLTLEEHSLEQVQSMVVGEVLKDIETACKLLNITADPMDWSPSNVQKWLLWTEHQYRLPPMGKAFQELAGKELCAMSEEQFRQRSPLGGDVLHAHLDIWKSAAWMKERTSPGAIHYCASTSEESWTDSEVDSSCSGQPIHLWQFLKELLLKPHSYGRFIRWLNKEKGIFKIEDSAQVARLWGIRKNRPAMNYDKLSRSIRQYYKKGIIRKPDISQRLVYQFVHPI
Outline: as §1

ETV7 = target: T5, ETV7 (Homo sapiens, UniProt Q9Y603 1-341)
T5 sequence: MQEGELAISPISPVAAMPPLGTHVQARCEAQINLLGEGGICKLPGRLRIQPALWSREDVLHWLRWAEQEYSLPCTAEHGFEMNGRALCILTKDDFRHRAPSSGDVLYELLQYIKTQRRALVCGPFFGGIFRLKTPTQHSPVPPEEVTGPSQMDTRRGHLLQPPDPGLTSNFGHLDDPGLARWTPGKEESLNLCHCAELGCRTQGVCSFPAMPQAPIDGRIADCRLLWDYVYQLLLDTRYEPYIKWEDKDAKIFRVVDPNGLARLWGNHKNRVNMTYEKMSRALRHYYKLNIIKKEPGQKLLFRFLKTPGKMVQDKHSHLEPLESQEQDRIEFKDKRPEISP
Outline: as §1

ELF5 = target: T6, ELF5 (Homo sapiens, UniProt Q9UKW6-2 1-255)
T6 sequence: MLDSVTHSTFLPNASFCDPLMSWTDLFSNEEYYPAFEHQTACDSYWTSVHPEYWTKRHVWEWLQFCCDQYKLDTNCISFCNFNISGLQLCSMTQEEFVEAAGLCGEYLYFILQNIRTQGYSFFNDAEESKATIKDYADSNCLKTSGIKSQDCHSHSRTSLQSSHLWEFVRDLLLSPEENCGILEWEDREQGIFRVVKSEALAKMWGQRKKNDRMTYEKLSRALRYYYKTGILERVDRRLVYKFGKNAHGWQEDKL
Outline: as §1

ETV3 = target: T7, ETV3 (Homo sapiens, UniProt P41162-2 1-143)
T7 sequence: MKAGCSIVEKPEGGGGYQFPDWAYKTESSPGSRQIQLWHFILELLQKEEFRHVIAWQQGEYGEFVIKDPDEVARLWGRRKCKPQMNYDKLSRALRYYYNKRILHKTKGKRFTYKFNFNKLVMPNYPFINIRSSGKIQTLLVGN
Outline: as §1

ETV6 = ETV6 (Homo sapiens, UniProt P41212 1-452)
Outline: as §1

Chain of ETV6 (P41212 whole entry): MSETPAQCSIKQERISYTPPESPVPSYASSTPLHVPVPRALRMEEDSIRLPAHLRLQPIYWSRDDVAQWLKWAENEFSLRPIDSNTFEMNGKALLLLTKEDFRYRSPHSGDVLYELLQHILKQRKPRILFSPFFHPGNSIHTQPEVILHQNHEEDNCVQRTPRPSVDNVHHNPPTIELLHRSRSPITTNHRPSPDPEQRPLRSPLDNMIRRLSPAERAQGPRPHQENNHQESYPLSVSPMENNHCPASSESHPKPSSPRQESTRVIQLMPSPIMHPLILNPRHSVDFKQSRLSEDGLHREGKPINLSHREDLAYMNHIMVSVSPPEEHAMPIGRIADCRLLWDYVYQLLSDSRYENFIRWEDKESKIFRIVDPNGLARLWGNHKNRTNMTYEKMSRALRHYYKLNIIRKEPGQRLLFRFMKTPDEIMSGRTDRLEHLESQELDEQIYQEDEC

| Sequence | binding signal (ERF) | binding signal (ETV3L) | binding signal (ETS2) | binding signal (SPDEF) | binding signal (ETV7) | binding signal (ELF5) | binding signal (ETV3) | binding signal (ETV6) |
| --- | --- | --- | --- | --- | --- | --- | --- | --- |
| CCAATC | 1.03 fold enrichment (6-mer frequency, TF over GST control) | 1.19 fold enrichment (6-mer frequency, TF over GST control) | 1.19 fold enrichment (6-mer frequency, TF over GST control) | 1.16 fold enrichment (6-mer frequency, TF over GST control) | 1.23 fold enrichment (6-mer frequency, TF over GST control) | 1.16 fold enrichment (6-mer frequency, TF over GST control) | 1.15 fold enrichment (6-mer frequency, TF over GST control) | 1.15 fold enrichment (6-mer frequency, TF over GST control) |
| TACCTC | 1.32 fold enrichment (6-mer frequency, TF over GST control) | 1.43 fold enrichment (6-mer frequency, TF over GST control) | 1.26 fold enrichment (6-mer frequency, TF over GST control) | 1.23 fold enrichment (6-mer frequency, TF over GST control) | 1.19 fold enrichment (6-mer frequency, TF over GST control) | 1.29 fold enrichment (6-mer frequency, TF over GST control) | 1.25 fold enrichment (6-mer frequency, TF over GST control) | 1.11 fold enrichment (6-mer frequency, TF over GST control) |
| TTCTAG | 1.33 fold enrichment (6-mer frequency, TF over GST control) | 1.3 fold enrichment (6-mer frequency, TF over GST control) | 1.34 fold enrichment (6-mer frequency, TF over GST control) | 1.17 fold enrichment (6-mer frequency, TF over GST control) | 1.45 fold enrichment (6-mer frequency, TF over GST control) | 1.2 fold enrichment (6-mer frequency, TF over GST control) | 1.19 fold enrichment (6-mer frequency, TF over GST control) | 1.16 fold enrichment (6-mer frequency, TF over GST control) |
| TCTAGT | 1.25 fold enrichment (6-mer frequency, TF over GST control) | 1.05 fold enrichment (6-mer frequency, TF over GST control) | 1.17 fold enrichment (6-mer frequency, TF over GST control) | 1.06 fold enrichment (6-mer frequency, TF over GST control) | 1.1 fold enrichment (6-mer frequency, TF over GST control) | 1.04 fold enrichment (6-mer frequency, TF over GST control) | 1.08 fold enrichment (6-mer frequency, TF over GST control) | 1.12 fold enrichment (6-mer frequency, TF over GST control) |
| CCATAA | 1.24 fold enrichment (6-mer frequency, TF over GST control) | 1.22 fold enrichment (6-mer frequency, TF over GST control) | 1.22 fold enrichment (6-mer frequency, TF over GST control) | 1.12 fold enrichment (6-mer frequency, TF over GST control) | 1.15 fold enrichment (6-mer frequency, TF over GST control) | 1.1 fold enrichment (6-mer frequency, TF over GST control) | 1.25 fold enrichment (6-mer frequency, TF over GST control) | 1.21 fold enrichment (6-mer frequency, TF over GST control) |
| CTTCCT | 2.9 fold enrichment (6-mer frequency, TF over GST control) | 3.08 fold enrichment (6-mer frequency, TF over GST control) | 3.37 fold enrichment (6-mer frequency, TF over GST control) | 2.74 fold enrichment (6-mer frequency, TF over GST control) | 2.76 fold enrichment (6-mer frequency, TF over GST control) | 5.89 fold enrichment (6-mer frequency, TF over GST control) | 3.61 fold enrichment (6-mer frequency, TF over GST control) | 3.81 fold enrichment (6-mer frequency, TF over GST control) |
| TTCGAA | 1.33 fold enrichment (6-mer frequency, TF over GST control) | 1.25 fold enrichment (6-mer frequency, TF over GST control) | 1.24 fold enrichment (6-mer frequency, TF over GST control) | 1.17 fold enrichment (6-mer frequency, TF over GST control) | 1.26 fold enrichment (6-mer frequency, TF over GST control) | 1.14 fold enrichment (6-mer frequency, TF over GST control) | 1.03 fold enrichment (6-mer frequency, TF over GST control) | 1.15 fold enrichment (6-mer frequency, TF over GST control) |
| TAAACT | 1.35 fold enrichment (6-mer frequency, TF over GST control) | 1.17 fold enrichment (6-mer frequency, TF over GST control) | 1.18 fold enrichment (6-mer frequency, TF over GST control) | 1.01 fold enrichment (6-mer frequency, TF over GST control) | 1.04 fold enrichment (6-mer frequency, TF over GST control) | 1.16 fold enrichment (6-mer frequency, TF over GST control) | 1.15 fold enrichment (6-mer frequency, TF over GST control) | 1.13 fold enrichment (6-mer frequency, TF over GST control) |
